Only some compounds are listed: those with a hit (about 3.1% of all), similar ones and a draw of the others.
C2C12 statin = suppressors of simvastatin-induced myotoxicity in C2C12 myotubes; actives 0.78% (n = 330,000); AID 602340; ATP luminescence, 48 h; scaled: DMSO 0, geranylgeraniol control 100; rescue of ATP level, % at 7.49 µM;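 active = mean ATP rescue above about 67%, or every replicate alone reaching that limit, limit read from the data, passing the limit was not always enough; inconclusive = no clear call, values can overlap the other calls; inactive = mean under the limit and some replicate under it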;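 also: myotubes were challenged with 10 µM simvastatin during compound exposure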
Env fusion inh = HIV envelope-mediated fusion inhibition; HeLa-JRFL Env/CEM21 cell fusion, luciferase; inhibition, % at 12.3 µM; actives 1.1% (n = 360,000);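 active = mean replicate inhibition score of at least 50 and every replicate individually at or above 50; inconclusive = only one of the two criteria met; inactive = mean below 50 and not all replicates reaching 50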
GSIS activator = GLuc luminescence reporter in INS-1E cells, primary screen for activators of glucose-dependent secretion of insulin | AID 743287 | INS-1E GLuc reporter insulin secretion, 2-3 h | activation, % at 16.6 µM | actives 0.61% (n = 370,000);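 active = lowest replicate activation of at least 40%, so every replicate reaches that level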
PAX8 reporter = inhibitors of PAX8 transcriptional activity in RMG-I cells; RMG-I TPO-luciferase reporter, SteadyGlo, 24 h; inhibition, % at 12.6 µM; actives 1.2% (n = 360,000); AID 652154;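 active = mean replicate inhibition at least 60% with every replicate also reaching 60%; inconclusive = only one of the two criteria is met; inactive = mean below 60% and not all replicates reaching 60%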;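 also: luciferase light reporting Pax8 driven TPO promoter activity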
miR122 inh = inhibitors of miR-122 in Huh7 cells; actives 0.3% (n = 340,000); Huh7 miR-122 Renilla luciferase sensor, 48 h; neutral wells = 0, positive control = 100; activation (reporter increase), % at 12.5 µM;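 active = mean replicate activation score at least 90 and every replicate individually at or above 90; inconclusive = only one of the two criteria met; inactive = neither criterion met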;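 also: higher luciferase means less miR-122 activity so hits act as miR-122 inhibitors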
EWS-Fli block = blocks EWS/Fli oncoprotein-driven transcription; A673 NR0B1-luciferase reporter, viability-normalised; inhibition, % at 12.6 µM; actives 0.67% (n = 350,000); AID 651661;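 active = mean inhibition of at least 50% after viability correction, with every replicate also passing that limit; inconclusive = mean reaches 50% but only one of two replicates passes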;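 also: firefly luciferase signal divided by Alamar Blue viability fluorescence both relative to DMSO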
A number is an active result; n = inactive; u = inconclusive; x = no result shown; [ ] = remark or other dose.

SMILES	C2C12 statin	Env fusion inh	GSIS activator	PAX8 reporter	miR122 inh	EWS-Fli block
COc1cc(CNn2nnnc2N)ccc1OCC(=O)NC(C)(C)C	n	n	x	x	n	x
CC(=O)[C@@]1(O)Cc2c(O)c3c(c(O)c2[C@H](O[C@H]2C[C@H](N)[C@H](O)[C@H](C)O2)C1)C(=O)c1ccccc1C3=O	n	95	n	104	n	59
COc1cccc(C#Cc2ccc([C@H]3[C@@H](C#N)N(C(=O)c4ccccn4)[C@@H]3CO)cc2)c1	n	x	n	76	x	n
O=C(C[C@@H]1CC[C@H](NC(=O)Cc2cccnc2)[C@@H](CO)O1)Nc1ccccc1	x	x	n	x	x	n
O=C(Nc1ccc(F)cc1)N1[C@@H]2CNC[C@H]1C2c1ccc(/C=C/c2ccccc2)cc1 (some centres not stated)	x	x	n	x	x	x
COc1ccc(CN(C)C[C@H]2Oc3c(NC(=O)NC4CCCCC4)cccc3C(=O)N([C@H](C)CO)C[C@@H]2C)cc1	n	x	n	n	255[16.7 µM]	n
CC(=O)N1c2c(cc(Br)cc2S(=O)(=O)NCc2ccc3c(c2)OCO3)CC1C (configuration not stated)	n	n	x	n	n	x
CCC(=O)N1[C@H](C(=O)NC2CCC2)[C@@H](CO)[C@@H]2Cn3c(ccc(C4=CCCCC4)c3=O)[C@@H]21	n	x	n	x	n	n
C[C@H](CO)N1C[C@H](C)[C@H](CN(C)CC2CC2)Oc2ccc(NC(=O)Nc3ccc4c(c3)OCO4)cc2CC1=O	n	65[16.7 µM]	n	n	n	n
C[C@H](CO)N1C[C@H](C)[C@@H](CN(C)Cc2ccc(C(F)(F)F)cc2)OCCCC[C@H](C)Oc2ccc(NC(=O)Nc3ccc(F)cc3)cc2C1=O	x	n	n	88	n	n
CCOC(=O)N1CCN(C(=O)CN(c2ccccc2OC)S(=O)(=O)c2ccc(OC)cc2)CC1	x	n	n	n	x	n
COc1cccc(S(=O)(=O)N2CCCCN3[C@@H](CO)[C@@H](c4ccc(C#CCC(C)C)cc4)[C@@H]3C2)c1	n	x	n	86	n	n
COc1cccc(-c2ccc([C@H]3[C@@H](CO)N4C(=O)CN(C(=O)C5CCOCC5)C[C@@H]34)cc2)c1	x	x	n	n	x	n
O=C(CCCNS(=O)(=O)c1cccs1)N1CCN(c2cccc(Cl)c2)CC1	x	70.8	n	n	n	x
CCc1ccc(CC(=S)N2CCOCC2)cc1	n	n	n	n	n	n
CCOc1ccc(-n2c(-c3ccccc3)c[n+]3c2CCCCC3)cc1	x	n	n	86	x	n
CC(=O)c1ccc(N2CCN(S(=O)(=O)c3ccc(-c4cc(C)no4)s3)CC2)cc1	n	n	n	n	n	n
CN([C@@H](C(=O)OC(C)(C)C)c1ccccc1)S(=O)(=O)c1cccc(S(=O)(=O)N(C)[C@@H](C(=O)OC(C)(C)C)c2ccccc2)c1	n	n	n	n	n	n
O=C(C[C@@H]1C[C@H]2c3cc(NC(=O)C4CCC4)ccc3O[C@H]2[C@H](CO)O1)NCc1ccc(-c2ccccc2)cc1	n	n	n	u	n	n
S=C1NC2=C(CCCC2=C2SCCCS2)C(c2ccccc2)N1 (configuration not stated)	x	n	n	n	x	n
C(=N\c1nccs1)/c1cccnc1	111.9	x	n	x	n	x
CC[C@@]12C(=O)N(c3ccc(OC)cc3)C(=O)N1[C@H](c1ccc(Cl)cc1)[C@@H]1C(=O)N(C3CCCCC3)C(=O)[C@@H]12	n	87	n	n	n	n
COc1ccc(NC(=O)CSc2nc3ccsc3c(=O)n2CCC(=O)O)c(OC)c1	n	n	n	n	n	x
COc1ccc(CN2CCn3ncc(C(=O)Nc4cccc(C)c4)c3C2=O)cc1	124	x	n	x	n	x
N/C(=N\OC(=O)c1ccccc1Cl)c1ccncc1	x	n	n	n	x	n
SMILES	C2C12 statin	Env fusion inh	GSIS activator	PAX8 reporter	miR122 inh	EWS-Fli block
C[C@@H]1CN([C@H](C)CO)S(=O)(=O)c2ccc(C#Cc3cccc(F)c3)cc2O[C@@H]1CN(C)C(=O)NC1CCCCC1	n	n	n	82.5	n	n
Oc1ccc(C[C@H]2CNC(=S)N2CC2CCCN2C[C@H](Cc2ccc(O)cc2)N2C[C@H](Cc3ccc(O)cc3)N(CC3CCCCC3)C2=S)cc1 (some centres not stated)	n	91	n	91	n	n
C[C@H](CO)N1C[C@H](C)[C@@H](CN(C)CC2CCCCC2)OCc2cn(nn2)CCCC1=O	n	n	n	x	n	n
OC[C@H]1[C@H](c2ccc(C#Cc3ccccc3F)cc2)[C@H]2CN(Cc3cncnc3)CCCCN21	n	x	n	n	n	n
CCCCC(=NCCc1c(C)[nH]c2ccccc12)C1=C(O)CC(c2ccccc2)CC1=O (configuration not stated)	n	n	n	n	n	51
CC(=O)Nc1cccc(-c2cc(NC=O)c3ncc(-c4cccc(C(C)=O)c4)n3c2)c1	n	n	n	81	n	n
C=CCOc1ccc(C(=O)/C=C2/C(=O)Nc3ccccc32)cc1	n	n	n	n	n	n
C[C@@H]1CN([C@@H](C)CO)C(=O)c2cc(C3=CCCCC3)cnc2O[C@@H]1CN(C)C(=O)c1ccncc1	n	n	n	x	n	n
C[C@@H]1CN([C@@H](C)CO)C(=O)c2cc(NS(=O)(=O)c3ccc(Cl)cc3)ccc2O[C@@H]1CN(C)C(=O)Nc1ccc(C(F)(F)F)cc1	n	n	n	n	n	n
CCN(C[C@H]1N[C@@](C)(C(=O)OC)[C@H]2C(=O)N(Cc3ccccc3)C(=O)[C@@H]12)S(=O)(=O)c1ccc(C)cc1	n	69	n	n	x	n
O=C(c1cccc(F)c1)N1CCCCN2[C@H](CO)[C@H](c3ccc(/C=C/c4ccccc4)cc3)[C@@H]2C1	x	x	n	n	n	n
COc1cc2c(cc1OC)[C@H](C)N(C(=O)NCc1ccccc1)CC2	n	n	54	n	n	n
CO[C@H]1CN(C)C(=O)c2ccc(NC(=O)c3ccccc3F)cc2OC[C@H](C)N(CC2CCOCC2)C[C@@H]1C	x	n	n	x	x	n
C[C@@H]1CCCCO[C@H](CN(C)Cc2ccc(C(F)(F)F)cc2)[C@@H](C)CN([C@@H](C)CO)C(=O)c2cc(NC(=O)c3ccccc3)ccc2O1	x	n	n	90.8	n	n
CN1[C@H](C(=O)N2CCc3ccccc3C2)[C@@H](CO)[C@@H]2Cn3c(ccc(-c4ccccc4)c3=O)[C@@H]21	n	n	n	68	x	n
Cc1cc(C(=O)N2CCCC(C(=O)c3ccc(Cl)cc3C)C2)no1 (configuration not stated)	n	61.0	n	n	n	x
C[C@H](CO)N1C[C@H](C)[C@@H](CN(C)Cc2ccc3c(c2)OCO3)Oc2ccc(NS(=O)(=O)c3ccc(F)cc3)cc2CC1=O	149.8	n	n	n	n	n
COc1ccc(NC(=O)C2(C)Cc3c(-c4ccc5c(c4)OCO5)ccnc3O2)cc1OC (configuration not stated)	n	n	n	n	n	n
C[C@@H]1CN([C@@H](C)CO)C(=O)c2cc(NS(C)(=O)=O)ccc2O[C@H]1CN(C)Cc1ccc2c(c1)OCO2	n	n	n	n	n	x
COc1ccc(/C=C2\SC(=S)N(CCC(=O)Nc3ccc(C(=O)O)cc3)C2=O)cc1	n	n	n	n	x	n
c1ccc(-c2cn3nc(-c4ccccc4)sc3n2)cc1	n	x	x	x	n	x
CC(=NNC(=S)N1CCCCC1)c1ccccn1	x	n	n	n	x	n
COc1ccc(C#Cc2ccc([C@@H]3[C@H]4CN(C(=O)Nc5cccc(F)c5)CCCCN4[C@H]3CO)cc2)cc1	n	x	n	n	n	n
CC(C)NC(=O)C1(C)CCN1Cc1ccc(-c2ccccc2)cc1 (configuration not stated)	n	56.6	n	n	x	n
O=c1oc2ccccc2cc1-c1ccc(O)cc1	x	n	n	n	x	n

Source: PubChem
